Among the test systems are NCI-H23 lung; NCI-H226 lung; NCI-H322M lung; HOP-62 NSCLC; NCI-H460 lung; HOP-92 NSCLC; NCI-H522 lung; A549/ATCC NSCLC; 786-0 renal; COLO 205 colon; DU-145 prostate; K-562 leukemia; MALME-3M melanoma; MDA-MB-231 breast; RXF 393 renal; SF-268 CNS; SF-295 CNS; SF-539 CNS; UACC-257 melanoma; M14 melanoma.
Common to all, as to experiment: NCI-60 one-dose screen, 48 h (100 = growth as untreated, 0 = no growth, -100 = all killed)
Holding throughout (settings): 10 µM unless noted

Compounds without any hit were thinned out: in the full panel of roughly 83,000, 20% have a hit.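 Cell lines were cultured in 96-well plates, exposed to a single compound concentration, and assessed for percent growth 48 hours later.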 A number with no mark means an inactive call. The source made the active and inactive calls. The calls were made as follows: active = growth percent below 10; inactive = the rest.

With `COc1cc(C2=NN(c3ccccc3)C(c3cccc(Nc4ccnc5cc(C(F)(F)F)ccc45)c3)C2)cc(OC)c1OC` (stereo not given), the growth was 79.1% with NCI-H23 lung; 83.6% in the experiment on NCI-H226 lung; 85.6% in the experiment with NCI-H322M lung; 88.8% in the experiment with HOP-62 NSCLC; 96.2% with NCI-H460 lung; 73.4% in the experiment with HOP-92 NSCLC. In addition, the growth is 76.4% with NCI-H522 lung; 86.5% in the experiment on A549/ATCC NSCLC; 101% with 786-0 renal; 86.7% in the experiment with COLO 205 colon; 93.6% in the experiment on DU-145 prostate; 68.2% in the experiment with K-562 leukemia. The growth in the experiment on MALME-3M melanoma was 92.1%; in the experiment on MDA-MB-231 breast, 85.9%; with RXF 393 renal it was 73.7%; in the experiment with SF-268 CNS, 74.3%; with SF-295 CNS, 64.8%; with SF-539 CNS, 100%. Moreover, the figures for the growth with UACC-257 melanoma and in the experiment on M14 melanoma were 97.3% and 92.9%, respectively.
On to `O=c1c2ccccc2oc2ccc(OCCCCCN3CCCCCC3)cc12`, for which the growth is 72% with NCI-H23 lung; 91.4% with NCI-H226 lung; 85.9% with NCI-H322M lung; 92.5% in the experiment on HOP-62 NSCLC; 78.9% in the experiment with NCI-H460 lung; 94.1% in the experiment on HOP-92 NSCLC. In addition, the growth with NCI-H522 lung was 69.9%; in the experiment with A549/ATCC NSCLC it was 71.9%; with 786-0 renal, 78.5%; with COLO 205 colon it was 43.6%; with DU-145 prostate, 94.1%; in the experiment with K-562 leukemia, 21.3%. The growth is 40.2% with MALME-3M melanoma; 77.6% in the experiment with MDA-MB-231 breast; 58.6% in the experiment on RXF 393 renal; 79% in the experiment on SF-268 CNS; 87.8% with SF-295 CNS; 79.4% in the experiment with SF-539 CNS. Further, the growth with UACC-257 melanoma was 2.91% (active); with M14 melanoma, 31.5%.
Take `Nc1c(C(=O)Nc2ccccn2)sc2nc3c(cc12)CCCCC3`: the growth in the experiment on NCI-H23 lung is 29.9%; in the experiment with NCI-H226 lung, 77%; in the experiment on NCI-H322M lung, 52.6%; with HOP-62 NSCLC, 40.2%; in the experiment with NCI-H460 lung, 6.46% (active); in the experiment on HOP-92 NSCLC, 67.5%. In addition, the growth was 2.61% (active) in the experiment with NCI-H522 lung; 20.9% in the experiment with A549/ATCC NSCLC; 27.6% in the experiment on 786-0 renal; 6.18% (active) in the experiment on COLO 205 colon; 12.2% with DU-145 prostate; 7.25% (active) with K-562 leukemia. The growth in the experiment on MALME-3M melanoma was 73.1%; with MDA-MB-231 breast, 46.6%; in the experiment on RXF 393 renal it was 13.1%; with SF-268 CNS, 53.4%; in the experiment with SF-295 CNS, 15.4%; with SF-539 CNS it was 4.89% (active). For the same molecule, the growth is 72.5% in the experiment on UACC-257 melanoma and 10.8% with M14 melanoma.
Turning to `O=C1CCC23OC(C(O)c4ccccc4N12)C1C(Br)=NOC13` (stereo not given), the growth with NCI-H23 lung was 99.1%; in the experiment on NCI-H226 lung, 110%; in the experiment on NCI-H322M lung it was 107%; in the experiment on HOP-62 NSCLC, 96.8%; with NCI-H460 lung it was 110%; in the experiment on HOP-92 NSCLC, 109%. The growth with NCI-H522 lung was 99.9%; in the experiment on A549/ATCC NSCLC, 99.7%; in the experiment with 786-0 renal, 94.6%; with COLO 205 colon it was 108%; with DU-145 prostate, 107%; with K-562 leukemia it was 96.3%. Also, the growth with MALME-3M melanoma is 102%; in the experiment with MDA-MB-231 breast, 105%; in the experiment with RXF 393 renal it was 114%; in the experiment on SF-268 CNS it was 91.9%; in the experiment with SF-295 CNS it was 106%; with SF-539 CNS, 93.3%. The values for the growth in the experiment on UACC-257 melanoma and with M14 melanoma were 98.1% and 104%, respectively.
In the case of `COc1cc2c(cc1OCCCOc1cc3c(cc1OC)C(=O)N1CC(F)(F)C[C@H]1C=N3)N=C[C@@H]1CC(F)(F)CN1C2=O`, the growth with NCI-H23 lung was 5.01% (active); in the experiment on NCI-H226 lung it was -20.1% (active); in the experiment with NCI-H322M lung, 29%; with HOP-62 NSCLC it was 11.1%; with NCI-H460 lung, 7.32% (active); in the experiment with HOP-92 NSCLC, -35.4% (active). For the same molecule, the growth in the experiment on NCI-H522 lung was -26.4% (active); in the experiment with A549/ATCC NSCLC, 36.1%; in the experiment on 786-0 renal it was -22.8% (active); in the experiment on COLO 205 colon, 3.85% (active); in the experiment with DU-145 prostate, 17%; in the experiment on K-562 leukemia, 9.11% (active). The growth is -57.6% (active) with MALME-3M melanoma; 16% in the experiment on MDA-MB-231 breast; -65.5% (active) with RXF 393 renal; 30.4% with SF-268 CNS; 8.54% (active) in the experiment on SF-295 CNS; -27.9% (active) in the experiment with SF-539 CNS. In addition, the figures for the growth in the experiment on UACC-257 melanoma and in the experiment with M14 melanoma were 34.9% and -0.895% (active), respectively.
On to `O=C1NN(c2ccccc2)C(c2ccc(Cl)cc2)N2CCC[C@H]12` (stereo not given in full), for which the growth was 90.7% in the experiment with NCI-H23 lung; 95.6% with NCI-H226 lung; 94.1% with NCI-H322M lung; 98.8% with HOP-62 NSCLC; 103% in the experiment on NCI-H460 lung; 100% with HOP-92 NSCLC. Further, the growth with NCI-H522 lung is 106%; in the experiment on A549/ATCC NSCLC it was 103%; in the experiment on 786-0 renal it was 105%; in the experiment on COLO 205 colon, 108%; in the experiment on DU-145 prostate, 100%; with K-562 leukemia, 97%. Besides, the growth with MALME-3M melanoma was 92.2%; with MDA-MB-231 breast, 113%; with RXF 393 renal it was 108%; in the experiment on SF-268 CNS, 97.4%; with SF-295 CNS, 101%; in the experiment with SF-539 CNS it was 111%. Further, the figures for the growth in the experiment with UACC-257 melanoma and in the experiment on M14 melanoma were 94.7% and 97.9%, respectively.
In the case of `CCOCc1cc(C(C)(C)C)ccc1O`, the growth in the experiment on NCI-H23 lung is 103%; with NCI-H226 lung it was 97.4%; in the experiment with NCI-H322M lung, 106%; with HOP-62 NSCLC it was 95.2%; in the experiment on NCI-H460 lung, 103%; with HOP-92 NSCLC, 92.3%. The growth is 77.9% in the experiment with NCI-H522 lung; 90.4% in the experiment with A549/ATCC NSCLC; 97.6% with 786-0 renal; 114% in the experiment with COLO 205 colon; 110% with DU-145 prostate; 101% in the experiment with K-562 leukemia. Also, the growth is 104% with MALME-3M melanoma; 105% in the experiment on MDA-MB-231 breast; 109% in the experiment with RXF 393 renal; 105% with SF-268 CNS; 105% in the experiment with SF-295 CNS; 103% in the experiment with SF-539 CNS. Further, the growth is 89.3% in the experiment on UACC-257 melanoma and 104% in the experiment with M14 melanoma.
